This note sets out measurements from PubChem BioAssay (NCI).

Molecules are shown by their SMILES. About 79,000 compounds went through this panel and 15% of them were active in at least one assay; those are over-represented in the sample as a whole. Values without a mark were called inactive. Active and inactive are the calls of the source. Cut-off read from the data, not from the text of the source: active = growth inhibition above about 70%; inactive = the rest.

Test [1] is described as follows: NCI Yeast Anticancer Drug Screen. Data for the rad50 strain (AID 155).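 Note: 0% = growth of vehicle-only cultures of the same strain.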 Particulars: S. cerevisiae rad50 strain growth inhibition, hits give high values. In short, it runs like this: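 Growth of the mutant yeast was measured after compound exposure and referenced to vehicle-treated cultures.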
The nature of test [2]: NCI Yeast Anticancer Drug Screen. Data for the mec2-1 strain (AID 157). The settings on record: S. cerevisiae mec2-1 strain, hits give high values. In short, it runs like this: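 Each compound was tested on mec2-1 yeast, a strain altered in DNA damage repair or cell cycle control. Growth inhibition is reported relative to vehicle.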
The nature of test [3]: NCI Yeast Anticancer Drug Screen. Data for the sgs1 mgt1 strain (AID 161).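 Note: 0% = growth of cultures given vehicle only.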 Particulars: S. cerevisiae sgs1 mgt1 strain, hits give high values. In short, it runs like this: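 Mutant yeast exposed to compound; growth scored against vehicle-only wells.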
A short description of test [4]: NCI Yeast Anticancer Drug Screen. Data for the cln2 rad14 strain (AID 165).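 Note: 0% = growth equal to vehicle treated cultures.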 Particulars: S. cerevisiae cln2 rad14 strain, hits give high values. In short, it runs like this:
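Test compounds were added to cln2 rad14 yeast cultures; inhibition of growth was then determined by comparison with vehicle treatment.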

A short description of test [5]: NCI Yeast Anticancer Drug Screen. Data for the bub3 strain (AID 167). The settings on record: S. cerevisiae bub3 mutant strain, hits give high values. In short, it runs like this:
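Whole-cell yeast assay. The mutant strain was incubated with compounds, and growth inhibition was determined by comparison with vehicle-treated cells.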

Test [6] in a line: NCI Yeast Anticancer Drug Screen. Data for the mlh1 rad18 strain (AID 175). Particulars: S. cerevisiae mlh1 rad18 strain growth inhibition, hits give high values. A digest of the protocol: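 Inhibition values reflect reduced growth of mutant yeast versus vehicle-treated controls following compound exposure; the mutations affect DNA damage repair.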
Where [7] appears, read: at 5.0 µM (retest, dose inferred, filed as 0.5).
The mark [8] stands for this setting: at 50.0 µM (retest, dose inferred, filed as 5.0).

For the molecule `CC1=Nc2ccccc2C1C(Cc1ccccc1N)c1c(C)[nH]c2ccccc12` (stereo not given), the growth inhibition in test [1] (setting [7]) is 15%; in test [1] (setting [8]) it was 97% (active); in test [1] (at 50.0 µM), 95.6% (active); in test [2] (setting [7]), 16%; in test [2] (setting [8]), 95% (active); in test [2] (at 50.0 µM) it was 95.4% (active). The growth inhibition in test [3] (setting [7]) was 11%; in test [3] (setting [8]), 90% (active); in test [3] (at 50.0 µM), 88.8% (active); in test [4] (setting [7]) it was 15%; in test [4] (setting [8]), 98% (active); in test [4] (at 50.0 µM), 94.5% (active). Moreover, the growth inhibition was 7% in test [5] (setting [7]); 95% (active) in test [5] (setting [8]); 89.6% (active) in test [5] (at 50.0 µM); 11% in test [6] (setting [7]); 96% (active) in test [6] (setting [8]); 97% (active) in test [6] (at 50.0 µM).

On to `N=C(N)c1cccc(-c2ccc(-c3ccccc3)o2)c1`, for which the growth inhibition in test [1] (setting [7]) was -3%; in test [1] (setting [8]), 62%; in test [1] (at 50.0 µM) it was 92.2% (active); in test [2] (setting [7]), 4%; in test [2] (setting [8]), 72% (active); in test [2] (at 50.0 µM), 89.8% (active). The growth inhibition in test [3] (setting [7]) was 0%; in test [3] (setting [8]) it was 94% (active); in test [3] (at 50.0 µM), 57.2%; in test [4] (setting [7]) it was 2%; in test [4] (setting [8]), 67%; in test [4] (at 50.0 µM), 93.8% (active). The growth inhibition in test [5] (setting [7]) is 3%; in test [5] (setting [8]), 71% (active); in test [5] (at 50.0 µM), 79% (active); in test [6] (setting [7]), -11%; in test [6] (setting [8]), 85% (active); in test [6] (at 50.0 µM) it was 97% (active).

`O=[N+]([O-])c1ccc(S(=O)/N=C/c2ccccc2)c([N+](=O)[O-])c1` (stereo not given): the growth inhibition in test [1] (setting [7]) was -2%; in test [1] (setting [8]) it was 96% (active); in test [1] (at 50.0 µM), 48.2%; in test [2] (setting [7]), -4%; in test [2] (setting [8]) it was 98% (active); in test [2] (at 50.0 µM), 45.5%. Also, the growth inhibition in test [3] (setting [7]) is 2%; in test [3] (setting [8]), 94% (active); in test [3] (at 50.0 µM), 67.6%; in test [4] (setting [7]), 1%; in test [4] (setting [8]), 82% (active); in test [4] (at 50.0 µM) it was 9%. Further, the growth inhibition is -4% in test [5] (setting [7]); 97% (active) in test [5] (setting [8]); 25.9% in test [5] (at 50.0 µM); -4% in test [6] (setting [7]); 97% (active) in test [6] (setting [8]); 74.3% (active) in test [6] (at 50.0 µM).

With `CCOC(=O)c1cnc2ccc(C3CCCCC3)cc2c1Nc1ccc2c(c1)OCO2`, the growth inhibition in test [1] (setting [7]) was -15%; in test [1] (setting [8]), 91% (active); in test [1] (at 50.0 µM), 11.1%; in test [2] (setting [7]), -4%; in test [2] (setting [8]), 95% (active); in test [2] (at 50.0 µM), -8.35%. Besides, the growth inhibition in test [3] (setting [7]) was -23%; in test [3] (setting [8]), 96% (active); in test [3] (at 50.0 µM) it was 5.15%; in test [4] (setting [7]), -9%; in test [4] (setting [8]), 92% (active); in test [4] (at 50.0 µM), -12.8%. Besides, the growth inhibition in test [5] (setting [7]) was 3%; in test [5] (setting [8]), 93% (active); in test [5] (at 50.0 µM) it was -7.25%; in test [6] (setting [7]) it was -3%; in test [6] (setting [8]), 93% (active); in test [6] (at 50.0 µM), 25.4%.

For the molecule `Cc1ccc(S(=O)(=O)CC(=O)CC(=O)C(=O)Nc2cc(C)ccc2C)cc1`, the growth inhibition was -1% in test [1] (setting [7]); 4% in test [1] (setting [8]); 34.2% in test [1] (at 50.0 µM); -2% in test [2] (setting [7]); -8% in test [2] (setting [8]); 9.95% in test [2] (at 50.0 µM). Also, the growth inhibition was -2% in test [3] (setting [7]); 0% in test [3] (setting [8]); 17.9% in test [3] (at 50.0 µM); -3% in test [4] (setting [7]); -1% in test [4] (setting [8]); 1.85% in test [4] (at 50.0 µM). Also, the growth inhibition is -2% in test [5] (setting [7]); -2% in test [5] (setting [8]); -0.55% in test [5] (at 50.0 µM); -2% in test [6] (setting [7]); -2% in test [6] (setting [8]); 12.6% in test [6] (at 50.0 µM).

Turning to `Cn1c(=O)c2c(ncn2-c2ccncc2)n(C)c1=O`, the growth inhibition was -5% in test [1] (setting [7]); 0% in test [1] (setting [8]); 11.4% in test [1] (at 50.0 µM); -4% in test [2] (setting [7]); -5% in test [2] (setting [8]); -3.9% in test [2] (at 50.0 µM). Also, the growth inhibition in test [3] (setting [7]) is -3%; in test [3] (setting [8]) it was -7%; in test [3] (at 50.0 µM) it was 15.9%; in test [4] (setting [7]), -3%; in test [4] (setting [8]), 31%; in test [4] (at 50.0 µM), 73.8% (active). The growth inhibition in test [5] (setting [7]) is -9%; in test [5] (setting [8]) it was -8%; in test [5] (at 50.0 µM) it was -5.35%; in test [6] (setting [7]) it was -5%; in test [6] (setting [8]), -2%; in test [6] (at 50.0 µM), 4.8%.

For `Oc1ccc(N=Nc2ccccc2)c(O)c1.Oc1ccc(N=Nc2ccccc2)c(O)c1.[Cu]`, the growth inhibition is 13% in test [1] (setting [7]); 96% (active) in test [1] (setting [8]); 98.1% (active) in test [1] (at 50.0 µM); 16% in test [2] (setting [7]); 98% (active) in test [2] (setting [8]); 98.2% (active) in test [2] (at 50.0 µM). Besides, the growth inhibition in test [3] (setting [7]) is 21%; in test [3] (setting [8]), 97% (active); in test [3] (at 50.0 µM), 98.9% (active); in test [4] (setting [7]), 1%; in test [4] (setting [8]), 92% (active); in test [4] (at 50.0 µM) it was 97.3% (active). The growth inhibition is 15% in test [5] (setting [7]); 95% (active) in test [5] (setting [8]); 97% (active) in test [5] (at 50.0 µM); 12% in test [6] (setting [7]); 96% (active) in test [6] (setting [8]); 97.1% (active) in test [6] (at 50.0 µM).

As to `O=C(O)CCCCCCC(=O)CCl`, the growth inhibition was 30% in test [1] (setting [7]); 74% (active) in test [1] (setting [8]); 72% (active) in test [1] (at 50.0 µM); 22% in test [2] (setting [7]); 82% (active) in test [2] (setting [8]); 83.5% (active) in test [2] (at 50.0 µM). Besides, the growth inhibition in test [3] (setting [7]) is 24%; in test [3] (setting [8]), 74% (active); in test [3] (at 50.0 µM), 66.2%; in test [4] (setting [7]), 25%; in test [4] (setting [8]) it was 38%; in test [4] (at 50.0 µM) it was 23.9%. The growth inhibition in test [5] (setting [7]) is 30%; in test [5] (setting [8]), 78% (active); in test [5] (at 50.0 µM), 58.4%; in test [6] (setting [7]) it was 19%; in test [6] (setting [8]) it was 86% (active); in test [6] (at 50.0 µM), 72.9% (active).

As for `O=Cc1cc(-c2ccccc2)n(-c2ccccc2)c1-c1ccccc1`, the growth inhibition in test [1] (setting [7]) is 18%; in test [1] (setting [8]) it was 18%; in test [1] (at 50.0 µM) it was 64.3%; in test [2] (setting [7]) it was 2%; in test [2] (setting [8]), -3%; in test [2] (at 50.0 µM), 22.2%. Moreover, the growth inhibition in test [3] (setting [7]) is -6%; in test [3] (setting [8]) it was 16%; in test [3] (at 50.0 µM), 63%; in test [4] (setting [7]), -6%; in test [4] (setting [8]), 27%; in test [4] (at 50.0 µM), 0%. Moreover, the growth inhibition in test [5] (setting [7]) was 0%; in test [5] (setting [8]), 9%; in test [5] (at 50.0 µM), 35.9%; in test [6] (setting [7]), -1%; in test [6] (setting [8]), 16%; in test [6] (at 50.0 µM), 47.3%.

Turning to `COc1ccc2c(c1)CCC1C2CCC2(C)C(=O)C(SC3=NC=NC4=NC=NC43)CC12` (stereo not given), the growth inhibition is 24% in test [1] (setting [7]); 97% (active) in test [1] (setting [8]); 97% (active) in test [1] (at 50.0 µM); 25% in test [2] (setting [7]); 99% (active) in test [2] (setting [8]); 92.7% (active) in test [2] (at 50.0 µM). The growth inhibition was 49% in test [3] (setting [7]); 99% (active) in test [3] (setting [8]); 96.7% (active) in test [3] (at 50.0 µM); -3% in test [4] (setting [7]); 98% (active) in test [4] (setting [8]); 91.8% (active) in test [4] (at 50.0 µM). The growth inhibition in test [5] (setting [7]) was 19%; in test [5] (setting [8]) it was 97% (active); in test [5] (at 50.0 µM), 92.2% (active); in test [6] (setting [7]), 20%; in test [6] (setting [8]) it was 98% (active); in test [6] (at 50.0 µM), 96.2% (active).
